# Only some compounds are listed: those with a hit (about 1.2% of all), similar ones and a draw of the others.
# TLR4-MyD88 BLA: inhibitors of human TLR4-MyD88 binding. O00206+Q99836. HeLa CL3-4 TLR4/MyD88 BLA complementation, FRET ratio. inhibition, % at 8.4 µM. actives 0.18% (n = 200,000); in the data active means inhibition above about 25%;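 further: 0% = vehicle and 100% = reference inhibitor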
# ABHD5 PLIN5 PPI: ABHD5-PLIN5 protein interaction inhibition; inhibition, % at 4 µM; Q00G26+Q8WTS1; actives 0.78% (n = 360,000); AID 602281; Split G. princeps luciferase complementation, luminescence, 4 h;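 active means inhibition above the mean inhibition across every tested compound plus 3 SD, cut at about 22% in these data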;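 further: 0% = DMSO only wells and the 100% control is not disclosed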
# Target sequence (Q00G26 whole entry, looked up): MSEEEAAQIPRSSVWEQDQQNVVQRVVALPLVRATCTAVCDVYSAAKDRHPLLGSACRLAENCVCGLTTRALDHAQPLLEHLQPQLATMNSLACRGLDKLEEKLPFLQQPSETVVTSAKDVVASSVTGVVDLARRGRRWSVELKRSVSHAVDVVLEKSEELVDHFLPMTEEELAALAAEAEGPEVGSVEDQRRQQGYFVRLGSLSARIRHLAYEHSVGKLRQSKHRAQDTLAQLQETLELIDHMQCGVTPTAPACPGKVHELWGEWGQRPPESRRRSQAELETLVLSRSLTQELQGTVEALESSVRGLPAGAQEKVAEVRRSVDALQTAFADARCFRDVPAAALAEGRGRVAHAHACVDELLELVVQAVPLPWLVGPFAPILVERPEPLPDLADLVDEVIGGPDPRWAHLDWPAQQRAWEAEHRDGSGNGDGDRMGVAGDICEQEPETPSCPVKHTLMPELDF
# Target sequence (Q8WTS1 whole entry, looked up): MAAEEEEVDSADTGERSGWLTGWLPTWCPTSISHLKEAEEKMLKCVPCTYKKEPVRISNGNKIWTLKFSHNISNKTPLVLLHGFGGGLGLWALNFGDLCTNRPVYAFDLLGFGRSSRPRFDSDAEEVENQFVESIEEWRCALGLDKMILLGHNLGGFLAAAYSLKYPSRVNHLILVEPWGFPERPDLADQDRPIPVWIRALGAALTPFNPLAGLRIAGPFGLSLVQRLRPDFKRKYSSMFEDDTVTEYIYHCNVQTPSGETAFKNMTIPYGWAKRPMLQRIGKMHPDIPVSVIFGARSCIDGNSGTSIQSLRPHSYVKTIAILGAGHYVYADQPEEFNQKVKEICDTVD
# NOD2-RIPK2 inh: blocks binding of human NOD2 to RIPK2; O43353; inhibition, % at 4.98 µM; CHO BLA complementation NOD2-RIPK2, CCF4 ratio; actives 0.38% (n = 360,000); AID 624267; in the data active means inhibition above about 21%;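 further: 0% = vehicle only and 100% = reference blocker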
# TLR9-MyD88 block: blocks human TLR9 binding to MyD88; CHO BLA complementation TLR9-MyD88, CCF4 FRET ratio; Q9NR96+Q99836; inhibition, % at 4.98 µM; actives 0.21% (n = 340,000);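 active means inhibition above the mean over all tested compounds plus 3 SD, cut at about 21% in these data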;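 further: 0% = DMSO only wells and 100% = clavulanate BLA inhibitor control wells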
# ABHD5 PLIN5 conf: ABHD5-PLIN5 interaction inhibition, confirmed | shares compounds with ABHD5 PLIN5 PPI | biochemical ABHD5-PLIN5 interaction, luminescence | inhibition, % at 4 µM | actives 67% (n = 2,200) | AID 651612; in the data active means inhibition above about 23%;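 further: 0% = DMSO vehicle wells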
# HNF4 counter: counter-screen for ABHD5-PLIN5 inhibitors: HNF4 split-luciferase | AID 651674 | inhibition, % at 4 µM | HNF4 dimerization, luminescence, biochemical | actives 77% (n = 2,200) | shares compounds with ABHD5 PLIN5 PPI;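 active means mean inhibition across replicate wells exceeding the computed hit threshold, cut at about 13% in these data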;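 further: light from luciferase halves that rejoin when HNF4 fusion proteins dimerize; 0% = DMSO only wells and the 100% control is not given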
# Active calls of the source: *; . = no result given.
SMILES,TLR4-MyD88 BLA,ABHD5 PLIN5 PPI,NOD2-RIPK2 inh,TLR9-MyD88 block,ABHD5 PLIN5 conf,HNF4 counter
Cc1ccc(S(=O)(=O)/N=C/c2ccco2)cc1,-26,92*,3,3,6,8
O=C(/C=C/c1ccco1)c1ccccc1O,15,8,-7,-9,.,.
O=C(/C=C/c1cccc(Br)c1)c1ccc2c(c1)OCO2,.,33*,-3,-4,74*,63*
CCCC[C@@H]1Cc2[nH][nH]c(=O)c2[C@H](c2ccc3ccccc3c2)O1,.,17,8,.,.,.
Cc1ccc(C2=Nc3ccccc3N=C(c3ccco3)C2)c(O)c1,-12,2,2,2,.,.
CC1(C)Cc2c(sc3nc(SCC(=O)NCc4ccco4)n(-c4ccccc4)c(=O)c23)CS1,-13,30*,4,-6,16,10
NC(=O)c1cc(N2C(=O)C=CC2=O)ccc1Cl,-13,-1,4,-5,.,.
C=CCOc1cccn2c(N(C)C(=O)c3ccc(OC)cc3)c(CC)nc12,.,-5,-1,.,.,.
O=C(COC(=O)CCC(=O)c1ccc(Cl)cc1)NCc1ccco1,-7,25*,2,8,11,7
Cc1oc(-c2cc(F)ccc2F)nc1CN(C)Cc1ccc2nccnc2c1,-1,-2,-11,2,.,.
CCOc1cc(CNc2ccc3c(c2)CCC3)ccc1O,-9,-3,7,8,.,.
CN1CCN(CC#CCn2c3ccccc3c3ccccc32)CC1,-7,23*,-7,0,12,1
O=C1OC(c2ccccc2)=N/C1=C\C=C\c1ccco1,0,39*,0,11,15,35*
Cn1c(=O)c2cc(NC(=O)NCc3ccc(Cl)cc3Cl)ccc2n1Cc1ccccc1,.,-5,-10,.,.,.
COc1ccc2nc3ccccc3nc2c1N,.,38*,2,-8,0,10
CNC(=O)COc1coc(CN2CCN(c3cccc(Cl)c3)CC2)cc1=O,.,-3,2,6,.,.
O=C1NC(=O)C2C3OC(C(Br)C3Br)C12 (stereo not drawn),.,-1,5,-4,.,.
CC[C@@H]1CC=C[C@H]2[C@H]1C(=O)N(Cc1ccccc1)[C@H]2c1ccoc1,.,24*,6,0,37*,35*
COc1ccc(NC(=O)CSc2c3c(nc4ccccc24)CCCC3)c(OC)c1,-11,25*,5,-9,29*,44*
COC(CNC(=O)CCc1c(C)nc2c(c(C)nn2-c2ccc(C)cc2)c1C)OC,.,-1,0,-12,.,.
COc1cccc(C(=O)/C=C/c2ccc(OCC#N)c(OC)c2)c1,2,55*,5,2,86*,77*
CC(=O)c1ccc(NC(=O)c2ccc3nc(-c4ccco4)c(-c4ccco4)nc3c2)cc1,-4,17,-1,7,.,.
N#Cc1c2ccc(OCC(=O)NCc3ccco3)cc2n2ccccc12,.,6,12,-1,.,.
CCOC(=O)c1c(-c2ccc(C)o2)csc1NC(=O)CSc1nnnn1-c1ccccc1,13,40*,13,-5,23*,62*
COc1ccc2c(CN(Cc3ccccc3)Cc3ccccc3)cc(=O)oc2c1,.,-7,-6,.,.,.
SMILES,TLR4-MyD88 BLA,ABHD5 PLIN5 PPI,NOD2-RIPK2 inh,TLR9-MyD88 block,ABHD5 PLIN5 conf,HNF4 counter
C=C1C(=O)OC2CC1C(OC(C)=O)CC(C)=CCCC(C)=CCCC2(C)O (stereo not drawn),.,61*,10,.,83*,66*
O=[N+]([O-])c1ccc(-[n+]2ccc3ccccc3c2)c([N+](=O)[O-])c1,.,29*,1,4,62*,58*
CC(=O)Oc1ccc(C23c4ccccc4C2(OC(C)=O)c2cc(OC(C)=O)ccc23)cc1 (stereo not drawn),.,99*,12,-4,102*,53*
COCCn1c(-c2ccc(OC)cc2)c(-c2ccc(OC)cc2)oc1=O,.,-6,-10,1,.,.
O=C(CCCN1C(=O)S/C(=C/C=C/c2ccccc2)C1=O)Nc1ccc(C(=O)O)cc1,.,28*,-8,6,17,12
CC(=O)Nc1ccc(NC(=O)CSCCc2ccccn2)cc1,7,-2,4,0,.,.
COc1cccc(C2CC(c3ccccc3Cl)Nc3nc(N)nn32)c1 (stereo not drawn),-5,23*,-27,-5,7,2
CCOc1ccc(S(=O)(=O)N(C)CC(=O)NCc2ccco2)cc1,.,-1,-7,-1,.,.
CN(C)CCNC(=O)/C(=C/c1ccc(-c2ccc(Cl)cc2Cl)o1)NC(=O)c1ccccc1,-9,35*,-2,3,7,12
Cc1ccc2nc(-c3ccco3)c(Cc3ccccc3)n2c1,.,38*,-8,.,7,10
Cc1cccc(C(=O)NCCCn2ccnc2)c1C,.,102*,-5,4,3,2
O=C(O)c1ccc(CN(c2ccccc2)S(=O)(=O)c2ccccc2)cc1,.,-2,-2,9,.,.
CCOC1=CC2=C(C(=O)C(Cl)=CC2=O)[C@@H]2CN(S(=O)(=O)c3ccc(C)cc3)[C@@H](c3ccccc3)[C@H]12,.,53*,0,.,103*,58*
O=C1/C(=C/C=C/c2ccccc2)Oc2c1ccc(O)c2CN1CCN(CCO)CC1,.,31*,6,10,18,18*
CN(C)CCOCCOc1ccc(Cl)cc1C(C)(C)C,1,23*,-8,-9,10,1
CCOc1ccc(C(=O)CC(NCc2cccs2)C(=O)O)cc1 (stereo not drawn),1,57*,3,-10,91*,110*
O=C(NCCc1nnc2ccc(NCc3ccccc3Cl)nn12)c1ccccc1,-22,52*,-3,9,6,4
O=C(C=Cc1cccs1)c1ccc(Cl)s1,.,24*,1,1,60*,40*
O[C@H]1CN(CC2CCCCC2)[C@@H](c2ccc(Cl)cc2)C[C@@H]1n1cc(C2CC2)nn1,.,-9,0,-12,.,.
O=C(CSc1nnc(-c2ccc(Cl)cc2)n1Cc1ccco1)c1cccs1,-9,33*,-2,16,12,14*
Cc1cc(C)cc(NC(=O)/C=C/c2ccc([N+](=O)[O-])s2)c1,2,0,9,-1,.,.
CCn1c(SCC(=O)N2CCOCC2)nnc1C(C)NC(=O)c1ccccc1 (stereo not drawn),.,-4,-11,3,.,.
Cc1cc(Br)ccc1NC(=O)CNC(=O)CSc1ncccn1,.,-7,4,6,.,.
COc1cc(/C=C/[N+](=O)[O-])ccc1OC(=O)c1cc2ccccc2oc1=O,.,28*,10,5,78*,97*
